# Assay results taken from PubChem BioAssay.
# Activity calls are given as the source filed them. Unless noted, no rule for the calls is given here.
# What was measured:
# [1] = anti-His antibody binders, primary screen, artefact control for SMM control protein annotation, biochemical, small-molecule microarray, 635 nm fluorescence (AID 1128); settings: anti-His Alexa647 antibody binding, higher = more signal;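 also: score merges feature fluorescence with signal-to-noise for each printed compound spot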
# [2] = tested on: Human papillomavirus type 1a E7 protein (residues 1-88); assay: HPV1a E7 small-molecule binders, primary screen, biochemical, small-molecule microarray, residues 1-88, 635 nm (AID 1129); settings: small-molecule microarray binding, fluorescence 635 nm; higher = more signal
# [3] = target: Focal adhesion kinase 1 (Homo sapiens) (UniProt Q05397); assay: small-molecule microarray binders of FAK, primary screen, biochemical, 635/667 nm fluorescence, BSA, DTT (AID 1130); settings: PTK2 binding, 635 nm fluorescence, higher = more signal;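 also: composite of spot emission at 667 nm and signal to noise over triplicate slides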
# Chain of Focal adhesion kinase 1 (Homo sapiens) (Q05397 whole entry, looked up): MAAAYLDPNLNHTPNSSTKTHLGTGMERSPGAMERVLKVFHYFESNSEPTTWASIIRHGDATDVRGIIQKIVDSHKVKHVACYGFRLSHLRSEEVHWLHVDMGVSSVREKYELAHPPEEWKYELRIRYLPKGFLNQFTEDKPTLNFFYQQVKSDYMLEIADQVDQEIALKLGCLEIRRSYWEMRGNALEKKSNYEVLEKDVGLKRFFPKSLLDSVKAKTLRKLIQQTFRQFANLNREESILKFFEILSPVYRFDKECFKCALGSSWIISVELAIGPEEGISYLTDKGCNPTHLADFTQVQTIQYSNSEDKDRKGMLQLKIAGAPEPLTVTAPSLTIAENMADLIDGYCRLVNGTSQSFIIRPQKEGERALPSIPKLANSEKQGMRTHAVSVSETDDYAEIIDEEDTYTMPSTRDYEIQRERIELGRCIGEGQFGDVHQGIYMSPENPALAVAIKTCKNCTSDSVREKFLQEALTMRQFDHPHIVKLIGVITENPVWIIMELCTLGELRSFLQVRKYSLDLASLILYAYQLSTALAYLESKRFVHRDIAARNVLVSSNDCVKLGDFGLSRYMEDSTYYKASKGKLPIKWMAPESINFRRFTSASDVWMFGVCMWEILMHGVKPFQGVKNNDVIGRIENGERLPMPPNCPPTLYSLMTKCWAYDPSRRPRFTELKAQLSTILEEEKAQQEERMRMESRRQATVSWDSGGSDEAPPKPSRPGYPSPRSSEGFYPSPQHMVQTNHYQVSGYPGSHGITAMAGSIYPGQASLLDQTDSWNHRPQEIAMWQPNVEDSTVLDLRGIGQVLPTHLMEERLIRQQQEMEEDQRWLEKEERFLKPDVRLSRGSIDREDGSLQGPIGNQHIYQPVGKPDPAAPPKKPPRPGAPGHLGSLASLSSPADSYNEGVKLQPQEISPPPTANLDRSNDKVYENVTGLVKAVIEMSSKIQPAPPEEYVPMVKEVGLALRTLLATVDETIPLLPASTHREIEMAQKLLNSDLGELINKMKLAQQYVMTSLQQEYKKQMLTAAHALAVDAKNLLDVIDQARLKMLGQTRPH
# [4] = tested on: Fibrinogen (Alexa647-labelled); assay: fibrinogen binders on compound microarrays, profiling panel, artefact control for SMM control-protein annotation, biochemical, small-molecule microarray, 635/667 nm fluorescence (AID 1131); settings: fibrinogen-A647 binding fluorescence, higher = more signal;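 also: z-score merges 667 nm fluorescence with per-spot signal-to-noise over triplicate slides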
# [5] = target: Follistatin (Homo sapiens) (UniProt P19883); assay: follistatin binders on small-molecule microarrays, primary screen, biochemical, small-molecule microarray, 635/667 nm fluorescence (AID 1132); settings: FST binding, 635 nm fluorescence, higher = more signal
# Chain of Follistatin (Homo sapiens) (P19883 whole entry, looked up): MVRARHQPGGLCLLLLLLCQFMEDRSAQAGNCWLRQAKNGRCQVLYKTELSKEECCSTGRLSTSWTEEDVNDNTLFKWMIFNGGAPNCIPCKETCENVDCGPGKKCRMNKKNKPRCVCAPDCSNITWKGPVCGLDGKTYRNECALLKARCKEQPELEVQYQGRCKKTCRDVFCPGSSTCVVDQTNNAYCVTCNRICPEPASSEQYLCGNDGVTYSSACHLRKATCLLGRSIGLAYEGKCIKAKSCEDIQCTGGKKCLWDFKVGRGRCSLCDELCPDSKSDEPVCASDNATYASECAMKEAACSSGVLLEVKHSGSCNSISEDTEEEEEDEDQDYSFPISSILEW
# [6] = target: Fibroblast growth factor 2 (Homo sapiens) (UniProt P09038); assay: FGF2 binders on small-molecule microarrays, primary screen, biochemical, small-molecule microarray, 635/667 nm fluorescence (AID 1133); settings: small-molecule microarray binding, FGF2, fluorescence 635/667; higher = more signal
# Chain of Fibroblast growth factor 2 (Homo sapiens) (P09038 whole entry, looked up): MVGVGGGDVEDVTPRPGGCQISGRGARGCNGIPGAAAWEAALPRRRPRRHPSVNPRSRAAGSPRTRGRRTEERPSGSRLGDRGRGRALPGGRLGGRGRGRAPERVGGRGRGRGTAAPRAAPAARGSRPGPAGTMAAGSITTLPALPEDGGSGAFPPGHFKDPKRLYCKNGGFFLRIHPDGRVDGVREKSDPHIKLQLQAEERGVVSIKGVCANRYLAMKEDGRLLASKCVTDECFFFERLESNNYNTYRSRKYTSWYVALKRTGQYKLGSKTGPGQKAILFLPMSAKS
# [7] = mitochondrial membrane potential change in A549 cells, profiling panel, cell-based, JC-1 fluorescence, basal, 24 h, 100 nL (AID 1138); settings: higher = more signal;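 also: A549 lung adenocarcinoma cells under basal conditions with no added stimulus; test concentration not given here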
# Lefty1 = Lefty1 binders on small-molecule microarrays, primary screen, biochemical, small-molecule microarray, 635/667 nm fluorescence (AID 1139); settings: small-molecule microarray binding, fluorescence 635/667; higher = more signal
# [8] = tested on: wheat germ agglutinin (Triticum aestivum), Alexa647-labelled; assay: wheat germ agglutinin binders on compound microarrays, profiling panel, artefact control for SMM control-protein annotation, biochemical, small-molecule microarray, 635/667 nm fluorescence (AID 1140); settings: WGA-A647 binding, 635 nm fluorescence, higher = more signal;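 also: score merges 667 nm feature emission with signal to noise over triplicate slides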
# [9] = target: Luciferin 4-monooxygenase (Photinus pyralis) (UniProt P08659); assay: firefly luciferase enzyme inhibitors, primary screen, biochemical, luminescence, purified enzyme, 2006 set (AID 1141); settings: SteadyGlo luminescence, 30 min, higher = more signal, called active from +8 up or from −8 down;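 also: cell-free assay with purified firefly luciferase at 100 ng per well in PBS; test concentration not given here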
# Chain of Luciferin 4-monooxygenase (Photinus pyralis) (P08659 whole entry, looked up): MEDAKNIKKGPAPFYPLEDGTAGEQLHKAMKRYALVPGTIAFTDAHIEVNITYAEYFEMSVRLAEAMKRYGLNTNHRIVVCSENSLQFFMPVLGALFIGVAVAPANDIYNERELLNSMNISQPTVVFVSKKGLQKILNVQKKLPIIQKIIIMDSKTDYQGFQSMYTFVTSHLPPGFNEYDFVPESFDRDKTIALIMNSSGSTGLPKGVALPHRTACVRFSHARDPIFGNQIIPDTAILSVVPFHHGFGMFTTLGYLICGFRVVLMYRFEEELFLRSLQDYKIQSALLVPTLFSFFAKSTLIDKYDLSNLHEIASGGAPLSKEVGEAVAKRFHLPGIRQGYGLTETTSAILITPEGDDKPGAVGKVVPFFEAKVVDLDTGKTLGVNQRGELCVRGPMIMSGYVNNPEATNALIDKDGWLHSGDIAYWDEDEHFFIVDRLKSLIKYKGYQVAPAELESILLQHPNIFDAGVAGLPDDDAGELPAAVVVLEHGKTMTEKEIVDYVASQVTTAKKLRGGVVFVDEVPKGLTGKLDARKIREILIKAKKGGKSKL
# [10] = tested on: Wnt5a (protein binding on small-molecule microarray); assay: Wnt5a binders on small-molecule microarray, primary screen, biophysical, 635/667 nm fluorescence (AID 1142); settings: 635 nm fluorescence, higher = more signal;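 also: fluorescence read at 667 nm with signal to noise per printed feature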
# [11] = cell viability in Huh7 cells, primary screen, cytotoxicity control for HCV replication inhibitor project, CellTiter-Glo luminescence, basal, 48 h (AID 1143); settings: Huh7 HCV replicon, higher = more signal, called active from +8 up or from −8 down;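 also: Huh7 hepatoma cells carrying a hepatitis C replication reporter with no stimulus; test concentration not given here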
# [12] = P. aeruginosa biofilm formation inhibitors, primary screen, PAO1 strain, BacTiter-Glo luminescence, LB-PBS (AID 1144); settings: 12 h, higher = more signal
# [13] = CREB reporter modulators without forskolin, primary screen, cell-based, PC12, CRE-LacZ reporter, unstimulated (AID 1145); settings: no forskolin, luminescence, 4.5 h, higher = more signal, called active from +8 up or from −8 down
# [14] = CREB reporter modulators under forskolin, primary screen, cell-based, PC12, CRE-LacZ reporter, forskolin-stimulated (AID 1146); settings: luminescence, 4.5 h, higher = more signal, called active from +8 up or from −8 down;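 also: PC12 cells with 6xCRE LacZ reporter stimulated by forskolin 10 µM; beta-galactosidase reporter signal reflecting CREB driven transcription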
# [15] = target: Streptavidin (Streptomyces avidinii) (UniProt P22629); assay: streptavidin binders on small-molecule microarray, primary screen, artefact control for SMM compound annotation, biophysical, 635/667 nm fluorescence (AID 1147); settings: streptavidin binding, higher = more signal;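 also: signal reflects streptavidin binding to arrayed compounds as a control protein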
# Chain of Streptavidin (Streptomyces avidinii) (P22629 whole entry, looked up): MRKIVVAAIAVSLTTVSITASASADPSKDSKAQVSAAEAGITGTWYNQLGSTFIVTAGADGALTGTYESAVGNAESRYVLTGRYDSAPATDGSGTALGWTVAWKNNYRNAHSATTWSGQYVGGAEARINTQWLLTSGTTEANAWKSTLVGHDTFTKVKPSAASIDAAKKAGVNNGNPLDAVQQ
# [16] = small-molecule binders of probe aInhba, primary screen, biochemical, small-molecule microarray, 635/667 nm fluorescence (AID 1148); settings: higher = more signal;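 also: score merges 667nm spot fluorescence with signal-to-noise for antibody binding to printed compounds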
# Torsin-1A (Homo sapiens) [17] = target: Torsin-1A (Homo sapiens) (UniProt O14656); assay: torsin A binders from cell lysate, primary screen, small-molecule microarray, wild-type, 635/667 nm (AID 1149); settings: COS7 hTOR1A-WT lysate, 635 nm fluorescence, higher = more signal
# Chain of Torsin-1A (Homo sapiens) (O14656 whole entry, looked up): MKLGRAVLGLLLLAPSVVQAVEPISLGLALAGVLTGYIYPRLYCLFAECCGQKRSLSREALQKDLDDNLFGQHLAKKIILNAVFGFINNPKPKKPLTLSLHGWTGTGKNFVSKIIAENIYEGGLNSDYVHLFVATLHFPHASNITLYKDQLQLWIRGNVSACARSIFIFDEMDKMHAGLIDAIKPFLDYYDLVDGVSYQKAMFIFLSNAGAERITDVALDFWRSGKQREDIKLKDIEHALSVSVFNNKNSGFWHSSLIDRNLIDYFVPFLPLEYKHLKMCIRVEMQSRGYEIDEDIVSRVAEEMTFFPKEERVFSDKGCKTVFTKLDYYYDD
# Torsin-1A (Homo sapiens) [18] = target: Torsin-1A (Homo sapiens) (UniProt O14656); assay: small-molecule binders of mutant TOR1A in lysate, primary screen, cell lysate, small-molecule microarray, COS7 lysate, 635/667 nm fluorescence (AID 1150); settings: COS7 hTOR1A mutant lysate, 635 nm fluorescence, higher = more signal;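 also: score pools 667 nm emission and signal to noise measuring lysate protein binding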
# [19] = tested on: Sonic hedgehog protein (Shh); assay: small-molecule binders of Shh protein, primary screen, biochemical, small-molecule microarray, 635/667 nm fluorescence (AID 1151); settings: small-molecule microarray binding, 635 nm fluorescence; higher = more signal;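 also: Shh protein binding to compounds spotted on small-molecule microarray slides; score combines spot fluorescence intensity with signal-to-noise across triplicate slides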
SMILES,composite z-score [1],composite z-score [2],composite z-score [3],composite z-score [4],composite z-score [5],composite z-score [6],z-score [7],composite z-score (Lefty1),composite z-score [8],z-score [9],composite z-score [10],z-score [11],z-score [12],z-score [13],z-score [14],composite z-score [15],composite z-score [16],composite z-score (Torsin-1A (Homo sapiens) [17]),composite z-score (Torsin-1A (Homo sapiens) [18]),composite z-score [19]
COc1ccc([Si](C)(C)[C@H]2[C@H](CCO)O[C@@]3(C(=O)N(Cc4ccc(N5CCOC5=O)cc4)c4ccccc43)[C@@H]2C)cc1,0.965,0.516,0.5,0.45,-0.11,-0.271,0.533,0.263,0.433,-0.605 (inactive),-0.159,-3.29 (inactive),-0.232 (inactive),2.2 (inactive),-2.06 (inactive),0.346,-0.0791,0.216,0.0362,0.397
CC(C)C(=C=CC[C@@H](O)c1cccc(OCCO)c1)CCO,0.241,0.0895,-0.0966,0.236,1.14,1.61,0.265,0.524,0.271,-0.852 (inactive),0.263,-0.219 (inactive),-0.468 (inactive),1.37 (inactive),-0.755 (inactive),-0.236,0.442,0.462,0.0336,0.567
COCC1=C([C@H](O)CCc2ccccc2)[C@H](CO)n2c(=O)n(-c3ccccc3)c(=O)n2C1,-0.507,-0.364,-0.044,-0.325,0.0942,1.08,-0.152,-0.0597,0.361,-1.59 (inactive),-0.419,-1.24 (inactive),-0.84 (inactive),0.129 (inactive),-0.2 (inactive),-0.101,-0.154,-0.115,-0.414,0.199
CCCCC=C[C@@H](NC(=O)c1ccc(C(F)(F)F)cc1)c1ccccc1,0.3,-0.839,0.185,-2.63,-0.21,-0.908,0.798,-0.671,0.052,1.02 (inactive),-0.467,-0.954 (inactive),1.03 (inactive),0.19 (inactive),1.47 (inactive),-0.683,-0.105,-0.652,-0.951,-0.845
COCCOC(=O)N1C(=O)[C@@]2(c3ccccc31)[C@H](c1ccc(OCCO)cc1)N1[C@H](c3ccccc3)[C@H](c3ccccc3)OC(=O)[C@H]1[C@@H]2C(=O)N1CCN(c2ncccn2)CC1,0.46,1.2,0.929,0.869,1.43,1.69,-1.03,1.37,1.04,-0.135 (inactive),0.453,-2 (inactive),-0.266 (inactive),0.22 (inactive),4.01 (inactive),0.826,0.134,0.819,0.794,1.86
CCOC(=O)C1=CC[C@@H](c2ccccc2)N(S(=O)(=O)C[Si](C)(C)C)[C@H]1c1ccccc1,1.07,1.19,0.656,0.996,1.21,0.497,-1.48,0.562,0.862,2.37 (inactive),0.389,-2.78 (inactive),-0.667 (inactive),-0.63 (inactive),1.56 (inactive),1.48,0.127,0.899,0.799,0.257
C=CCOC(=O)[C@H]1[C@@H]2C(=O)O[C@@H](c3ccccc3)[C@@H](c3ccccc3)N2[C@@H](c2ccc(OCCOC(=O)[C@H]3C[C@H]4C(=O)NCC(=O)N4[C@H]3c3ccc(O)cc3)cc2)[C@]12C(=O)Nc1ccc(I)cc12,0.611,0.956,0.351,0.843,1.2,1.53,-1.28,0.971,0.204,-0.8 (inactive),0.112,-0.402 (inactive),-1.01 (inactive),-0.13 (inactive),-0.8 (inactive),0.343,-0.0736,0.406,0.349,1.55
Cc1ccc(S[C@]2(C(=O)NCCN3CCOCC3)CC(=O)N(C3CCCCC3)[C@@H]2c2ccc(CO)cc2I)cc1,0.893,1.2,1.14,0.926,0.972,0.236,1.23,1.21,0.977,0.827 (inactive),0.328,-2.19 (inactive),-0.435 (inactive),-0.231 (inactive),0.341 (inactive),1.24,-0.117,0.383,1.15,1.94
O=C(NCC(F)(F)F)[C@@H]1c2ccccc2C(=O)N(CC23CC4CC(CC(C4)C2)C3)[C@H]1c1ccc(CO)cc1,1.08,0.722,1.46,0.378,1.16,1.15,0.588,0.827,0.393,0.972 (inactive),0.41,-3.88 (inactive),-2.52 (inactive),-0.412 (inactive),-1.46 (inactive),-0.169,0.038,0.11,0.438,1.62
CN(C)CCCCNC(=O)[C@H]1C[C@H]2C(=O)NCC(=O)N2[C@H]1c1cccc(OCCO)c1,0.465,-0.74,-0.539,-1.59,0.991,0.817,0.411,0.748,0.169,1.59 (inactive),0.133,0.344 (inactive),-0.254 (inactive),-0.398 (inactive),0.586 (inactive),-1.04,-0.202,0.0774,-0.0032,2.19
